Bioassay records from PubChem BioAssay.
USP7 block = inhibitors of human USP7 deubiquitinase; Ubiquitin carboxyl-terminal hydrolase 7 (Homo sapiens), Q93009; purified USP7, Ub-rhodamine cleavage fluorescence; inhibition, % at 20 µM; hit rate 0.3% among 47,000; AID 1645854, 2021
Target sequence (Q93009 whole entry, looked up): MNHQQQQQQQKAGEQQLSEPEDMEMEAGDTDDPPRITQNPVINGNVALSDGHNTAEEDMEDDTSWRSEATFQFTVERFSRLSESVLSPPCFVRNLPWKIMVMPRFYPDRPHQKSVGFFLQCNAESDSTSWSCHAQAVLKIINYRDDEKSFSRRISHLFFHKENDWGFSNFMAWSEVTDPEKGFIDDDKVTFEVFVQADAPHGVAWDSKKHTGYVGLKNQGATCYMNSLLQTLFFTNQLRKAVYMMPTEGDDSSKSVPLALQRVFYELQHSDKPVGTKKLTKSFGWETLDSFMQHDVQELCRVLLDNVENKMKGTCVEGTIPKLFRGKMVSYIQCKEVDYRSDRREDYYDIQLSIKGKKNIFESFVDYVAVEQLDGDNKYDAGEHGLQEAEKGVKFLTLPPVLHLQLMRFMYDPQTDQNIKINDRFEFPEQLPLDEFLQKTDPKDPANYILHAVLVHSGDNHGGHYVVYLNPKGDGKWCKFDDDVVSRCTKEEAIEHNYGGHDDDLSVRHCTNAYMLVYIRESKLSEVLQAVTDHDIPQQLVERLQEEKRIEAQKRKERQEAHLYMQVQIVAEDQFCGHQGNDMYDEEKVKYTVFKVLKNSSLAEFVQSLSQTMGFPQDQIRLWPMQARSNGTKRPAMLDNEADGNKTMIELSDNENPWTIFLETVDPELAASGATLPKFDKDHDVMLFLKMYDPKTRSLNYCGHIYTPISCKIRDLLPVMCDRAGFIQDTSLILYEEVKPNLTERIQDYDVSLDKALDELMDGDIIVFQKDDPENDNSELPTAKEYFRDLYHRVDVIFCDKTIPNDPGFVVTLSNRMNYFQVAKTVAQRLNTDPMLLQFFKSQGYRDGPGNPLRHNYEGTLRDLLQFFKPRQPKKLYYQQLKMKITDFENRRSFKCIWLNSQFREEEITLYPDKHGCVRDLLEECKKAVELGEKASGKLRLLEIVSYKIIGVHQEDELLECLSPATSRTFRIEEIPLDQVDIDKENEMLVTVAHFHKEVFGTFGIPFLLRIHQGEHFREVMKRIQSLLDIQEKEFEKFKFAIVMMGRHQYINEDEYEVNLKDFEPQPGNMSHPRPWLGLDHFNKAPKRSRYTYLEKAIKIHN
UCHL1 inh = inhibitors of human UCHL1 deubiquitinase | Ubiquitin carboxyl-terminal hydrolase isozyme L1 (Homo sapiens), P09936 | purified UCHL1, Ub-rhodamine cleavage fluorescence | inhibition, % at 20 µM | hit rate 0.2% among 47,000
USP8 inh = inhibitors of human USP8 deubiquitinase. Ubiquitin carboxyl-terminal hydrolase 8 (Homo sapiens), P40818. purified USP8, Ub-rhodamine cleavage fluorescence, 30 min. inhibition, % at 20 µM. hit rate 4.2% among 47,000
OTUD3 inh = inhibitors of human OTUD3 deubiquitinase; hit rate 0.7% among 47,000; AID 1645858, 2021; inhibition, % at 25 µM; purified OTUD3, Ub-rhodamine fluorescence, 2 h; OTU domain-containing protein 3 (Homo sapiens), Q5T2D3
USP10 inh = inhibitors of human USP10 deubiquitinase. Ubiquitin carboxyl-terminal hydrolase 10 (Homo sapiens), Q14694. purified USP10, Ub-rhodamine fluorescence, 60 min. inhibition, % at 20 µM. hit rate 1.1% among 47,000
An asterisk follows results filed as active; . = not tested or not shown. This is a sample that favours compounds with a hit; in the whole collection about 4.9% have one here. Rule as the data show it: active = inhibition above about 30%; inactive = the rest.

SMILES	USP7 block	UCHL1 inh	USP8 inh	OTUD3 inh	USP10 inh
Cc1cc(C)nc(SCC(=O)N(Cc2ccco2)C2(C(=O)Nc3c(C)cccc3C)CCCCC2)n1	7	2	30	57*	16
Cc1ccc(NCc2cc3c(-c4cccc(F)c4)nn(-c4ccccc4)c3[nH]c2=O)cc1C	51*	18	37*	-95	36*
COc1ccc(Cl)cc1NC(=O)c1cc(-c2ccccn2)n[nH]1	58*	13	84*	0	47*
Cc1cccc(CSc2nc3nc4c(cn3n2)C(=O)CCC4)c1	-23	-3	2	-1	2
O=C(CCn1c(=O)c2ccccc2n(CC(=O)OCc2ccccc2)c1=O)NCc1ccc2c(c1)OCO2	6	-2	26	9	48*
O=C(Nc1nc(-c2ccccc2)c2ccccc2n1)c1ccc(Cl)cc1	9	5	0	16	11
COc1ccc(NC(=O)Cn2c(=O)n(CCCC(=O)NC3CCCC3)c(=O)c3cc(Cl)ccc32)c(OC)c1	9	3	7	16	31*
COc1ccc(Nc2nc(NCc3ccco3)nc(Nc3ccc(C(C)C)cc3)n2)c(OC)c1	-1	3	-42	-1	-8
Cc1ccc2cccc(OCc3nnc(SCC(=O)c4ccc(Cl)cc4)n3C)c2n1	8	7	33*	21	13
O=C(Cc1noc(-c2ccccc2)n1)Nc1ccccc1	-8	-7	13	-13	-8
C[C@H](NC(=O)c1cc2ccccc2[nH]1)C(=O)Nc1ccc2c(c1)OCCO2	0	-1	6	-3	-3
Fc1cccc(-n2cc(-c3noc(-c4cccnc4)n3)nn2)c1	3	5	52*	6	3
CN(C)c1nc2cc(C(=O)N3CCCC3)sc2n1-c1ccccc1	0	7	57*	2	-6
COc1cc(OC)c2c(=O)cc(-c3ccccc3)oc2c1OC	3	7	6	10	3
CCc1nc2c(c(=O)c3ccccc3n2C)c(=O)n1-c1ccc(C)cc1	-5	33*	31*	1	5
Cc1cc(CSc2ncccc2C(=O)Nc2ccnn2Cc2ccccn2)no1	-1	-3	-56	-6	-3
O=C(NC1CCCc2ccccc21)c1cc(Cl)ccn1 (stereo not drawn)	3	0	21	14	-8
O=C(CCn1c(=O)c2ccccc2n(Cc2ccccc2F)c1=O)NCc1ccco1	-26	7	8	-3	39*
CCOc1ccc2c(c1)c(=O)c(C(=O)c1ccc(C)cc1)cn2CC(=O)Nc1ccc(C)c(C)c1	59*	16	92*	0	66*
O=C(c1c2c(-c3ccncc3)ncnc2n2ccccc12)N1CCOCC1	-88	-80	33*	-20	-2
Cc1cc(C)c(O)c(-c2cc(C(=O)Nc3ccccc3Cl)[nH]n2)c1	19	5	97*	11	25
CC(=O)c1cccc(NC(=O)c2ccc3[nH]c4c(c3c2)CC(C)CC4)c1 (stereo not drawn)	-13	4	83*	-3	-3
CCOc1ccc(NC(=O)Cn2c(-c3ccccc3)cc(C(C)=O)c2C)cc1	8	0	36*	15	22
Cn1c(=O)c(Cl)nc2c(OCc3ccccc3)nc(N)nc21	4	5	-1	14	0
CS(=O)(=O)Nc1nc2ccc(C(=O)N3CCN(c4ccccn4)CC3)cc2s1	-4	-7	-12	-6	-7
SMILES	USP7 block	UCHL1 inh	USP8 inh	OTUD3 inh	USP10 inh
O=C(COC(=O)c1ccc2[nH]c3c(c2c1)CCCC3)Nc1ccc2c(c1)OCO2	-8	0	41*	7	13
COc1ccc(NC(=O)c2cc(-c3cccnc3)n[nH]2)cc1Cl	2	2	65*	9	9
Cc1ccccc1CNC(=O)c1cccc(N2C(=O)CCS2(=O)=O)c1	2	-2	8	0	-3
O=C(Cn1c(=O)n(Cc2ccccc2)c(=O)c2ncccc21)NCC1CCCO1 (stereo not drawn)	-3	-2	4	-2	-5
COCCN1C(=O)c2ccccc2C(C(=O)Nc2ccc(NC(C)=O)cc2)C12CCCCC2 (stereo not drawn)	4	0	-8	0	-3
Cn1c(=O)c2c(nc(NCc3ccco3)n2CC(O)CN(Cc2ccccc2)Cc2ccccc2)n(C)c1=O (stereo not drawn)	8	9	-32	12	9
O=C(O)CCCCCN1C(=O)CC(c2ccc(Cl)cc2)CC1=O	1	23	55*	8	12
COc1ccc(-c2nc(-c3cn(-c4cccc(Cl)c4)nn3)no2)c(OC)c1	25	10	30	-3	34*
COc1ccc(-c2cc(-c3nnc(CSc4nc5ccccc5n4C)o3)c3ccccc3n2)cc1OC	-28	-39	3	20	-10
O=C(c1ccc(F)cc1)N1CCc2nc3ccccc3n2CC1	-2	-2	0	-5	1
c1ccc2c(c1)N=C(c1ccc3c(c1)OCO3)CCN2	-9	-9	78*	-14	-7
COc1ccccc1-c1nc(-c2cn(-c3ccc(F)cc3)nn2)no1	20	8	89*	8	33*
O=C(COc1nsnc1N1CCOCC1)Nc1ccccc1F	0	-2	12	81*	2
Cc1nn(-c2cc(N3CCOCC3)ncn2)c(C)c1CCC(=O)Nc1ccc(C(C)C)cc1	4	5	-151	7	-2
C[C@@H](C(=O)Nc1ccc2c(c1)OCO2)n1c(=O)[nH]c2ccccc2c1=O	5	3	85*	2	9
CC(OC(=O)c1c2c(nc3ccccc13)CCCC2)C(=O)Nc1ccc(N(C)C)cc1 (stereo not drawn)	0	-1	0	-18	14
O=C(NCCCN1CCOCC1)c1nc(-c2cccc3[nH]ccc23)no1	.	-2	2	-7	0
Cc1cccc(NC(=O)c2cnc(N3CCCCC3)c3ccccc23)n1	-7	0	36*	-16	-3
O=c1[nH]ccc(=S)[nH]1	1	-1	-4	12	3
CCc1noc(-c2ccc(-n3cnc(C(=O)NC4CCCC4)c3)nc2)n1	4	1	15	0	3
Cn1nc(Cl)c(Cl)c1Oc1ccc(S(=O)(=O)Nc2ccc(Oc3ccc(C(F)(F)F)cn3)c(Cl)c2)cc1	25	8	16	-8	69*
COc1ccc(NC(=O)Cn2c(=O)n(CCC(=O)N3CCc4ccccc4C3)c(=O)c3ccccc32)cc1Cl	9	6	55*	23	17
